{"source": "PubChem BioAssay (NCI)", "note": "This is part of a sample that, as a whole, favours compounds with a hit. Of some 83,000 tested, about 20% had one in any assay.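 Single-dose data. Exposure time 48 hours. Values below 10 considered active.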 Values without a mark were called inactive. Calls of active or inactive are those of the source.", "data": [{"tested_on": "SK-MEL-28 melanoma", "experiment": "NCI-60 one-dose screen, 48 h (100 = growth as untreated, 0 = no growth, -100 = all killed)", "conditions": "10 µM unless noted", "values": [{"molecule": "Cc1ccc(OC(=O)c2ccc(Cl)cc2)cc1", "growth": "106%"}, {"molecule": "O=C(CCCCC(=O)N/N=C\\c1ccccc1O)N/N=C\\c1ccccc1O", "growth": "48.3%"}, {"molecule": "Cc1ccc(NC(=O)/C=C/c2ccccc2)c(C(N)=O)c1", "growth": "33.1%"}, {"molecule": "CN1CCN(CCCOc2cccc3nc(Nc4ccc(Cl)c(F)c4)ccc23)CC1", "growth": "18.1%"}, {"molecule": "NC1=C(Cl)C(=O)c2ccc(S(N)(=O)=O)cc2C1=O", "growth": "-84.9% (active)"}, {"molecule": "O=C1c2cc3c(cc2-c2c1c1ccc(Cl)cc1c(=O)n2CCCN1CCOCC1)OCO3", "growth": "99.9%"}, {"molecule": "O=C1C=CC(=O)N1c1ccc2c(c1)Cc1cc(F)ccc1-2", "growth": "99.9%"}, {"molecule": "FC(F)(F)c1nc2c(NCc3ccc(-c4ccccc4)cc3)cccc2[nH]1", "growth": "92.1%"}, {"molecule": "OC(c1cc2cc(Cl)c(Cl)cc2c2cc(C(F)(F)F)ccc12)C1CCCCN1", "note": "(stereo unspecified)", "growth": "-79.1% (active)"}, {"molecule": "Brc1ccc(-c2csc(Nc3ccccn3)n2)cc1", "growth": "149%"}, {"molecule": "O=C(Cc1ccccc1Nc1c(Cl)cccc1Cl)NN1C(=O)/C(=C/c2ccc(Br)cc2)SC1=S", "growth": "105%"}, {"molecule": "COc1ccc(C2CC(c3ccc(Cl)cc3)=NN2/C=C2\\SC(=S)N(NC(=O)Cc3ccccc3Nc3c(Cl)cccc3Cl)C2=O)cc1", "note": "(stereo unspecified)", "growth": "92.1%"}, {"molecule": "CCOC(=O)c1csc(NC(=O)COc2cccc(/C=C3\\CSc4ccccc4C3=O)c2)n1", "growth": "89.3%"}, {"molecule": "Cn1cc(-c2nonc2-c2c[nH]c3ccccc23)c2cccnc21", "growth": "61.5%"}, {"molecule": "COc1cc(/C=C/c2cc(/C=C/c3ccc(O)c(OC)c3)n(-c3c(C)cccc3C)c(=O)n2)ccc1O", "growth": "0.867% (active)"}, {"molecule": "COc1cccc(C2=NN3C(C2)c2cc(Br)cc(OC)c2OC32CCN(Cc3ccccc3)CC2)c1", "note": "(stereo unspecified)", "growth": "107%"}, {"molecule": "CC(C)(C)c1cc(C(C)(C)C)cc(S(=O)(=O)Nc2cc3ccccc3cc2C(=O)NCCN)c1", "growth": "-44.9% (active)"}, {"molecule": "O=C(N(c1ccccc1)c1ccccc1)n1ccc2nc(Cl)nc(Cl)c21", "growth": "80.4%"}, {"molecule": "Cc1[nH]c(-c2cc(N)ccc2Cl)c2c1C(=O)CCCC2", "growth": "59.1%"}, {"molecule": "NC(=O)c1cc(Cl)ccc1NC(=O)/C=C/c1ccccc1", "growth": "40.6%"}, {"molecule": "Cn1ncc2c(=O)nc3c(-c4ccccc4)n[nH]n3c21", "growth": "138%"}, {"molecule": "Cn1cc(C(=O)c2nc(-c3c[nH]c4ccc(Br)cc34)no2)c2cc(F)ccc21", "growth": "105%"}, {"molecule": "Cc1[nH]c(-c2ccc3cc[nH]c3c2)c2c1C(=O)CCCC2", "growth": "66.2%"}, {"molecule": "O=C1/C(=C(/c2ccccc2)N2CCOCC2)Cc2ccccc21", "growth": "-28.9% (active)"}, {"molecule": "Cn1c(NCCc2ccc(O)c(O)c2)nc2c1c(=O)n(Cc1ccc(Cl)c(Cl)c1)c(=O)n2C", "growth": "77.3%"}, {"molecule": "Cc1nn(-c2ccc(F)cc2)c2ncnc(Oc3ccc(NC(=O)Nc4ccc(Cl)c(C(F)(F)F)c4)cc3)c12", "growth": "102%"}]}]}
